# Assay results: PubChem BioAssay (NCI)
# About 79,000 compounds went through this panel and 15% of them were active in at least one assay; those are over-represented in the sample as a whole. Unmarked numbers belong to inactive results. The source made the active and inactive calls. Cut-off read from the data, not from the text of the source: active = growth inhibition above about 70%; inactive = the rest.
# Columns and labels:
# [1] = NCI Yeast Anticancer Drug Screen. Data for the rad50 strain (AID 155);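 note: 0% = growth of vehicle-only cultures of the same strain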; conditions: S. cerevisiae rad50 strain growth inhibition, stronger effect = higher value
# How it was run: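 Vehicle-treated cultures provide the reference for the growth inhibition reported for compound-exposed, repair-deficient yeast.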
# [2] = NCI Yeast Anticancer Drug Screen. Data for the mec2-1 strain (AID 157); conditions: S. cerevisiae mec2-1 strain, stronger effect = higher value
# How it was run: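 Readout is yeast growth inhibition, normalised to vehicle-treated controls, in the mec2-1 strain exposed to compound.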
# [3] = NCI Yeast Anticancer Drug Screen. Data for the sgs1 mgt1 strain (AID 161);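 note: 0% = growth of cultures given vehicle only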; conditions: S. cerevisiae sgs1 mgt1 strain, stronger effect = higher value
# How it was run: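 Yeast cells carrying a defined DNA-repair defect were exposed to test compounds. Growth inhibition was measured relative to vehicle-treated controls.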
# [4] = NCI Yeast Anticancer Drug Screen. Data for the cln2 rad14 strain (AID 165);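 note: 0% = growth equal to vehicle treated cultures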; conditions: S. cerevisiae cln2 rad14 strain, stronger effect = higher value
# How it was run: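 Relative to vehicle controls, growth inhibition of compound-treated cln2 rad14 yeast was recorded.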
# [5] = NCI Yeast Anticancer Drug Screen. Data for the bub3 strain (AID 167); conditions: S. cerevisiae bub3 mutant strain, stronger effect = higher value
# How it was run: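 Mutant yeast screening strain plus compound; vehicle-treated cultures serve as the 0% inhibition reference.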
# [6] = NCI Yeast Anticancer Drug Screen. Data for the mlh1 rad18 strain (AID 175); conditions: S. cerevisiae mlh1 rad18 strain growth inhibition, stronger effect = higher value
# How it was run: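 Test agents were incubated with a yeast strain of defined genotype (DNA damage repair defect). Inhibition of growth was derived by comparison with vehicle-exposed cultures.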
# [7] = at 5.0 µM (retest, dose inferred, filed as 0.5)
# [8] = at 50.0 µM (retest, dose inferred, filed as 5.0)
SMILES,"growth inhibition [1, 7]","growth inhibition [1, 8]",growth inhibition ([1]; at 50.0 µM),"growth inhibition [2, 7]","growth inhibition [2, 8]",growth inhibition ([2]; at 50.0 µM),"growth inhibition [3, 7]","growth inhibition [3, 8]",growth inhibition ([3]; at 50.0 µM),"growth inhibition [4, 7]","growth inhibition [4, 8]",growth inhibition ([4]; at 50.0 µM),"growth inhibition [5, 7]","growth inhibition [5, 8]",growth inhibition ([5]; at 50.0 µM),"growth inhibition [6, 7]","growth inhibition [6, 8]",growth inhibition ([6]; at 50.0 µM)
COC1C(=[N+]=[N-])C(=O)NC(=O)N1C1OC(COC(c2ccccc2)(c2ccccc2)c2ccccc2)C(O)C1O (configuration not stated),63%,63%,69.5%,10%,10%,80.7% (active),18%,18%,66.8%,14%,14%,77.2% (active),13%,13%,60.2%,15%,15%,66.6%
N#C/C(=C\c1cc(Cl)cc(Cl)c1O)C(/C(C#N)=C/c1cc(Cl)cc(Cl)c1O)c1ccc2c(c1)OCO2 (configuration not stated),64%,98% (active),90.8% (active),48%,99% (active),93.5% (active),75% (active),100% (active),93.2% (active),44%,97% (active),91.8% (active),74% (active),99% (active),92.1% (active),80% (active),99% (active),90.8% (active)
CCCSc1n[nH]c(=S)s1,-3%,5%,27%,2%,30%,53%,-1%,46%,73.1% (active),-10%,29%,32.6%,-6%,13%,52%,-1%,15%,41.7%
FC(F)(F)c1ccc(NC(=S)SCc2ccc(Cl)cc2)cc1,8%,99% (active),99.3% (active),5%,99% (active),99.7% (active),13%,99% (active),99.5% (active),-3%,98% (active),99.4% (active),26%,99% (active),99.5% (active),17%,99% (active),99.5% (active)
